In PubChem BioAssay AID1159580 (chemical genetic matrix, 2015):
“And” between values parts separate entries of the source, which are not always exact repeats. Identical values can stand only once. Out of some 5,500 compounds screened, about 2,000 (36%) were called active. Inconclusive results (about 18%) are left out. No stated cut-off is given here; in the data, active means normalized growth mostly below about 0.91 (no sharp cut-off); inconclusive means no clear call, values can overlap the other calls; inactive means mostly above about 0.92. The list shows a part of the results.

Test: chemical genetic growth profiling, strain panel (AID 1159580);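 further: tested at 20 µM; growth read once vehicle control cultures reached saturation at 30 °C; 1 = growth at the plate median or of vehicle wells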
Conditions: S. cerevisiae deletion strains, growth OD

Measured: normalized growth

COc1ccc(-c2oc3c(CC=C(C)C)c(O[C@@H]4O[C@H](CO)[C@@H](O)[C@H](O)[C@H]4O)cc(O)c3c(=O)c2O[C@@H]2O[C@@H](C)[C@H](O)[C@@H](O)[C@H]2O)cc1
active: locus YBR021W, strain FUR4, stronger effect = lower value 1.19 [resistant]
inactive: locus YAL013W, strain DEP1, stronger effect = lower value 1.04 | locus YAL021C, strain ccr4, stronger effect = lower value 1.05 | locus YAL026C, strain drs2, stronger effect = lower value 1.05 | locus YAL030W, strain snc1, stronger effect = lower value 1.04 | locus YBL061C, strain skt5, stronger effect = lower value 1.03 | locus YBR009C, strain hhf1, stronger effect = lower value 1.03 | locus YBR023C, strain chs3, stronger effect = lower value 1.02 | locus YBR171W, strain sec66, stronger effect = lower value 1.06 | locus YBR229C, strain ROT2, stronger effect = lower value 1 | locus YBR231C, strain swc5, stronger effect = lower value 1.03 | locus YBR279W, strain paf1, stronger effect = lower value 1.03 | locus YCL011C, strain gbp2, stronger effect = lower value 1.03 | locus YCL016C, strain dcc1, stronger effect = lower value 1 | locus YCL029C, strain bik1, stronger effect = lower value 0.976 | locus YCL061C, strain MRC1, stronger effect = lower value 1.04 | locus YCL069W, strain vba3, stronger effect = lower value 1.02 | locus YCR088W, strain abp1, stronger effect = lower value 1.04 | locus YDL005C, strain med2, stronger effect = lower value 1.03 | locus YDL035C, strain GPR1, stronger effect = lower value 1 | locus YDL040C, strain nat1, stronger effect = lower value 1.02 | locus YDL074C, strain BRE1, stronger effect = lower value 0.988 | locus YDL101C, strain DUN1, stronger effect = lower value 0.989 | locus YDL185W, strain tfp1, stronger effect = lower value 0.955 | locus YDL192W, strain arf1, stronger effect = lower value 0.987 | locus YDR001C, strain nth1, stronger effect = lower value 1.04 | locus YDR069C, strain doa4, stronger effect = lower value 1.06 | locus YDR101C, strain arx1, stronger effect = lower value 0.975 | locus YDR137W, strain rgp1, stronger effect = lower value 1.07 | locus YDR150W, strain NUM1, stronger effect = lower value 1.01 | locus YDR159W, strain sac3, stronger effect = lower value 1.07 | locus YDR162C, strain NBP2, stronger effect = lower value 0.989 | locus YDR195W, strain ref2 1.05 | locus YDR297W, strain sur2, stronger effect = lower value 1.03 | locus YDR318W, strain mcm21, stronger effect = lower value 0.986 | locus YDR334W, strain swr1, stronger effect = lower value 1.04 | locus YDR335W, strain msn5, stronger effect = lower value 1.02 | locus YDR388W, stronger effect = lower value 0.99 | locus YDR392W, strain spt3, stronger effect = lower value 1 | locus YDR502C, strain sam2, stronger effect = lower value 0.989 | locus YEL003W, strain gim4, stronger effect = lower value 1.03 | locus YEL037C, strain rad23, stronger effect = lower value 1.03 | locus YEL061C, strain CIN8 (second series), stronger effect = lower value 1.04 | locus YEL061C, strain CIN8, stronger effect = lower value 0.993 | locus YER015W, strain faa2, stronger effect = lower value 1.02 | locus YER016W, strain bim1, stronger effect = lower value 1.03 | locus YER110C, stronger effect = lower value 0.966 | locus YER111C, strain swi4, stronger effect = lower value 1.05 | locus YER155C, strain BEM2 (second series), stronger effect = lower value 1.05 | locus YER155C, strain BEM2, stronger effect = lower value 1 | locus YER167W, strain BCK2, stronger effect = lower value 1.01 | locus YFR010W, strain ubp6, stronger effect = lower value 1.05 | locus YGL078C, strain dbp3, stronger effect = lower value 0.983 | locus YGL086W, strain mad1, stronger effect = lower value 0.975 | locus YGL167C, strain pmr1, stronger effect = lower value 1.02 | locus YGL173C, strain kem1, stronger effect = lower value 1.05 | locus YGL227W, strain vid30, stronger effect = lower value 1.04 | locus YGL240W, strain doc1, stronger effect = lower value 1.04 | locus YGL248W, strain PDE1, stronger effect = lower value 1.01 | locus YGL253W, strain hxk2, stronger effect = lower value 0.946 | locus YGR078C, strain PAC10, stronger effect = lower value 1 | locus YGR135W, strain pre9, stronger effect = lower value 1 | locus YGR252W, strain gcn5, stronger effect = lower value 1.06 | locus YHR013C, strain ard1, stronger effect = lower value 1.03 | locus YHR027C, strain rpn1, stronger effect = lower value 1.03 | locus YHR030C, strain SLT2, stronger effect = lower value 0.99 and 1.02 | locus YHR079C, strain IRE1 (second series), stronger effect = lower value 0.965 | locus YHR079C, strain IRE1, stronger effect = lower value 1.03 | locus YHR094C, strain hxt1, stronger effect = lower value 0.988 | locus YHR129C, strain ARP1, stronger effect = lower value 0.996 | locus YHR142W, strain chs7, stronger effect = lower value 1.01 | locus YHR200W, strain rpn10, stronger effect = lower value 0.997 | locus YIL066C, strain RNR3, stronger effect = lower value 1.02 | locus YIL073C, strain SPO22, stronger effect = lower value 0.924 | locus YIL125W, strain kgd1, stronger effect = lower value 0.985 | locus YIR030C, strain dcg1, stronger effect = lower value 0.983 | locus YJL092W, strain hpr5, stronger effect = lower value 1.04 | locus YJL095W, strain BCK1 (second series), stronger effect = lower value 1.03 | locus YJL095W, strain BCK1, stronger effect = lower value 0.975 and 1.02 | locus YJL115W, strain asf1, stronger effect = lower value 1.05 | locus YJL129C, strain trk1, stronger effect = lower value 1.02 | locus YJL134W, strain LCB3, stronger effect = lower value 1.01 | locus YJL154C, strain vps35, stronger effect = lower value 1.04 | locus YJL164C, strain tpk1, stronger effect = lower value 1.01 | locus YJL166W, strain qcr8, stronger effect = lower value 1.04 | locus YJL168C, strain set2, stronger effect = lower value 0.985 | locus YJL187C, strain SWE1 (second series), stronger effect = lower value 0.987 | locus YJL187C, strain SWE1, stronger effect = lower value 1.02 | locus YJR043C, strain POL32, stronger effect = lower value 1.04
